Where “and” joins values, the source holds several entries; their conditions need not be identical. Equal values may be shown once. Screen size: about 260,000 compounds; about 1,500 (0.58%) were called active. Inconclusive results (about 5%) are left out.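 Rule for the calls: active = inhibition above a set limit at one or more doses, reproduced on every date tested; inconclusive = results disagree between test dates, or hit never tested in dose response; inactive = the rest.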 A selection follows. Results with a measured potency or affinity are listed apart.
target: Virion infectivity factor (Human immunodeficiency virus type 1 group M subtype B (isolate BH10)) + Virion infectivity factor (Human immunodeficiency virus type 1 group M subtype B (isolate BRU/LAI)) + Virion infectivity factor (Human immunodeficiency virus type 1 group M subtype B (isolate PCV12)) + Virion infectivity factor (Human immunodeficiency virus type 1 group M subtype B (isolate HXB2)) + DNA dC->dU-editing enzyme APOBEC-3G (Homo sapiens) (UniProt P69720+P69721+P69722+P69723+Q9HC16); assay: inhibitors of Vif binding to APOBEC3G peptide, primary screen, biochemical, TR-FRET, GST-Vif 1-94, biotin-A3G peptide, dose response retest (AID 1117319); settings: stronger effect = higher value;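 note: Vif residues 1-94 fused to GST binding biotinylated APOBEC3G peptide 110-148; 0% = full assay without inhibitor and 100% = GST in place of GST-Vif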

inhibition, inactive:
N#CC(C#N)=C1NC2(CCCC2)Cc2ccccc21 1.13%
Cc1ccc(Nc2nc(N)nc(CN3CCN(Cc4ccc5c(c4)OCO5)CC3)n2)cc1C 3.16%
CC(C)(O)C#Cc1ccc(C(=O)NCc2ccccc2)s1 6.16%
Cc1cccc(Oc2nc(-c3cccc([N+](=O)[O-])c3)nc3ccccc23)c1C -5.88%
Cc1ccc(NC2=NC(c3ccc(F)cc3)n3c(nc(C)cc3=O)N2)cc1 (stereo not given) 5.66%
CC(C)(C)OC(=O)NCCCC[C@H](NC(=O)c1nc[nH]c1C(=O)N[C@@H](CCCCNC(=O)OC(C)(C)C)C(=O)OC(C)(C)C)C(=O)OC(C)(C)C -5.41%
CC(=O)N1CCN(C(=O)CCC(=O)O)CC1 -4.74%
Cc1ccc(C)c(N(CC(=O)NCCSCc2ccco2)S(C)(=O)=O)c1 12%
Cc1ccccc1N(CC(=O)NCCSCc1ccco1)S(C)(=O)=O 3.05%
Cc1ccc(N(CC(=O)NCCSCc2ccco2)S(=O)(=O)c2ccc(C)cc2)cc1 -4.1%
COc1ccc(N(CC(=O)NCCSCc2ccco2)S(=O)(=O)c2ccc(C)cc2)cc1 -1.79%
O=C(CSc1nc2[nH]ncc2c(=O)[nH]1)Nc1cc(C(F)(F)F)ccc1Cl 3.21%
COc1ccc(CCNC(=O)CCSc2nc(-c3ccco3)cc(C(F)(F)F)n2)cc1 2.48%
CNC(=O)OCc1nc(SSC(C)(C)C)n(C)c1COC(=O)NC -4.09%
O=C(c1c(Cl)cccc1Cl)N1CCN(c2ccccn2)CC1 3.31%
CCC(c1nnnn1Cc1ccccc1)N(Cc1ccco1)Cc1cc2cc(OC)ccc2[nH]c1=O (stereo not given) 6.8% and 6.79%
CCOc1ccc2[nH]c(=O)c(CN(Cc3ccco3)C(CC)c3nnnn3Cc3ccccc3)cc2c1 (stereo not given) 4.17% and 12.4%
CCOC(=O)c1cc(NC(=O)CNCC(c2ccccc2)N(C)C)cc(C(=O)OCC)c1 (stereo not given) -3.03%
O=C1NC(Cc2ccccc2)c2nc3ccccc3c(=O)n2-c2cc3ccccc3cc21 (stereo not given) 0.54%
CC1NC(=O)NC1CCCCCC(=O)NCCc1ccccc1 (stereo not given) 31.4%
CC1NC(=O)NC1CCCCCC(=O)Nc1ccc(F)c(Cl)c1 (stereo not given) -8.82%
Cc1c(Cl)cccc1NC(=O)CCCCCN1C(=O)CCC1=O -0.64%
Cc1ccc(NC(=O)CCC(=O)Nc2ccc(C)cc2)cc1 2.94%
CCc1cccc(NC(=O)CCSCCC(=O)Nc2cccc(CC)c2)c1 -3.74%
Cc1c(F)cccc1NC(=O)CSCC(=O)Nc1ccccc1 4.77%
